# Test results from PubChem BioAssay (NCATS).
# Inconclusive results are not listed. The source made the active and inactive calls. Calls follow the shape of the dose curve; as a rule, active = well fitted inhibition curve with a large enough effect; inconclusive = small, poorly fitted or top-dose-only effect; inactive = flat fitted curve, though single readings scatter.
# Biological target: Lysine-specific demethylase 5B (Homo sapiens) (UniProt Q9UGL1)
# Assay: Optimization screen for KDM5B Histone Demethylases FDH coupled qHTS against the LOPAC library (AID 1347166); also: 0% is about no effect
# Conditions: KDM5B demethylation, FDH-coupled NADH fluorescence (FDH is formaldehyde dehydrogenase); at 57.5 µM (top of the series)
# Method in brief: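 KDM5BDeltaAP (200nM final) preincubated 10 min with compound, then 12.5uM H3K4Me3, 25uM a-ketoglutarate, ascorbate, Fe(II), NAD+ and FDH added; 50mM HEPES pH 7.5, 0.01% Tween-20. NADH fluorescence (340/450 nm) change over 30 min, room temperature.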
# Lysine-specific demethylase 5B (Homo sapiens), sequence (Q9UGL1 whole entry, looked up): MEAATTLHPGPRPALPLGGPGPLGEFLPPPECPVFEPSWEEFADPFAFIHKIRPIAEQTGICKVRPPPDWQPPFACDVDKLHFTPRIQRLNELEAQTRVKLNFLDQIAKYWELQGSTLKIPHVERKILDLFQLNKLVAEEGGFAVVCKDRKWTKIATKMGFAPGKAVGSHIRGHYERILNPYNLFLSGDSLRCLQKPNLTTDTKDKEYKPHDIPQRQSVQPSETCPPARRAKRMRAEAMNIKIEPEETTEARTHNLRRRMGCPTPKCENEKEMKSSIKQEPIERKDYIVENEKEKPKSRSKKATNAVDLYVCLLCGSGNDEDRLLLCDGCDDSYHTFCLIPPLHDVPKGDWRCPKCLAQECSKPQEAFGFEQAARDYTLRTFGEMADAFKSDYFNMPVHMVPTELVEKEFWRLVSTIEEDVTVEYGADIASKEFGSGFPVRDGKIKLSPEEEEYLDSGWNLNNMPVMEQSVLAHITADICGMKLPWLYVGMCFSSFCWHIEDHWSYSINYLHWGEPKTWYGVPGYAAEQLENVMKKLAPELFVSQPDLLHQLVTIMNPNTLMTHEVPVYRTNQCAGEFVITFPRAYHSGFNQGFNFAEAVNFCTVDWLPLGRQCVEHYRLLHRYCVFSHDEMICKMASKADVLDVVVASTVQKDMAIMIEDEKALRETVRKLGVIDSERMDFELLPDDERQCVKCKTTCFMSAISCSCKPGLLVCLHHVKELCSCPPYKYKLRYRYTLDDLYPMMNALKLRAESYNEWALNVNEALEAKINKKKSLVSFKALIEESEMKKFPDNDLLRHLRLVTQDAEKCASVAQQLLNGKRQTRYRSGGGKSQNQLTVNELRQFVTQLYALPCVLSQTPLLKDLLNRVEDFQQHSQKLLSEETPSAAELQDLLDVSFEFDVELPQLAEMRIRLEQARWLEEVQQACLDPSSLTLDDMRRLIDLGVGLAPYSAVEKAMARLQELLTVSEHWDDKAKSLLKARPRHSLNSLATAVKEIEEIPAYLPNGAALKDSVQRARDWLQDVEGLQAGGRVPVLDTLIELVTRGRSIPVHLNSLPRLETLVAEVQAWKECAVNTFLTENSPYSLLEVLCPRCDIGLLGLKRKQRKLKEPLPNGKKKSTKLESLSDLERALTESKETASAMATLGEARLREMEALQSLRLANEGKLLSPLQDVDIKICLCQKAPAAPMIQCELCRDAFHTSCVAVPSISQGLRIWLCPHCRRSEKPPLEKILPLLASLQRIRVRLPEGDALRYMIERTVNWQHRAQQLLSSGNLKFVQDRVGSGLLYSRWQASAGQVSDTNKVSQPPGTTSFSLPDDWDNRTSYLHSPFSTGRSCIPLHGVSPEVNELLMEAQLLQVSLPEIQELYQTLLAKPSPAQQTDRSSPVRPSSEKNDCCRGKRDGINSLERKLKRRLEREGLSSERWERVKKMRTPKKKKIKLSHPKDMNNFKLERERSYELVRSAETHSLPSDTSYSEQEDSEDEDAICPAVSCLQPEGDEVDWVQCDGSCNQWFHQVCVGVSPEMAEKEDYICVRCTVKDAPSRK
row,Structure (SMILES),"activity, negative = inhibition"
1,OCC1NCC(O)C(O)C1O (centres undefined),-3.55% (inactive)
2,[Li+],-3.55% (inactive)
3,CC(=O)/C(C)=N/O,-0.876% (inactive)
4,CNCCc1cnc(CCC(c2ccccc2)c2ccccc2)[nH]1,-15.1% (inactive)
5,COc1ccc2c(c1)c(CC(=O)O)c(C)n2Cc1ccc(Cl)cc1,-5.89% (inactive)
6,COc1cc(N)c(Cl)cc1C(=O)OCCN1CCCCC1,-18.2% (inactive)
7,CCOC(=O)C12CC1/C(=N/O)c1ccccc1O2 (centres undefined),-9.53% (inactive)
8,CC(C)C[C@H](NC(=O)[C@H](O)[C@H](N)Cc1ccccc1)C(=O)O,-4.3% (inactive)
9,CN(C)CCC(c1ccc(Br)cc1)c1ccccn1 (centres undefined),-1.47% (inactive)
10,NCC(O)(CS(=O)(=O)O)c1ccc(Cl)cc1 (centres undefined),-2.36% (inactive)
11,CCN1C(=O)C=CC1=O,-3.85% (inactive)
12,O=C(O)C1CN(CCCP(=O)(O)O)CCN1 (centres undefined),0.457% (inactive)
13,N[C@@H](Cc1c[nH]c2ccccc12)C(=O)O,-20.4% (inactive)
14,CCN(c1nc(N)c(C(=O)N=C(N)N)nc1Cl)C(C)C,-3.16% (inactive)
15,NCC(O)C1CCCCCCC1 (centres undefined),-4.79% (inactive)
16,CCCCCCCCCCCCCCSCC(=O)O,-24.4% (inactive)
17,Cn1ccnc1,-0.951% (inactive)
18,CCCOC(=O)c1c(-c2ccccc2)nc(CC)c(C(=O)SCC)c1CCC,-14.4% (inactive)
19,CCC1(O)CC2CN(CCc3c([nH]c4ccccc34)[C@@](C(=O)OC)(c3cc4c(cc3OC)N(C)C3[C@]45CCN4CC=C[C@@](CC)([C@@H](OC(C)=O)[C@]3(O)C(=O)OC)[C@H]45)C2)C1 (some centres undefined),-13.4% (inactive)
